Results published in PubChem BioAssay AID1117319 (Southern Research Institute, 2015).
Values joined by “and” are separate entries in the source; they are usually repeats but may differ in a detail not shown here. Equal values may be shown once. The campaign covered roughly 260,000 compounds. About 1,500 (0.58%) were called active. Not shown: some 5% with an inconclusive outcome.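 How the source made its calls: active means inhibition above a set limit at one or more doses, reproduced on every date tested; inconclusive means results disagree between test dates, or hit never tested in dose response; inactive means the rest.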 Only a sample is shown. Results with a measured potency or affinity are listed apart.

Each compound was assayed against Virion infectivity factor (Human immunodeficiency virus type 1 group M subtype B (isolate BH10)) + Virion infectivity factor (Human immunodeficiency virus type 1 group M subtype B (isolate BRU/LAI)) + Virion infectivity factor (Human immunodeficiency virus type 1 group M subtype B (isolate PCV12)) + Virion infectivity factor (Human immunodeficiency virus type 1 group M subtype B (isolate HXB2)) + DNA dC->dU-editing enzyme APOBEC-3G (Homo sapiens) (UniProt P69720+P69721+P69722+P69723+Q9HC16) (assay: HIV-1 Vif–A3G interaction blockers – biochemical, TR-FRET, GST-Vif 1-94, biotin-A3G peptide, dose response retest, primary screen (AID 1117319;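 further: Vif residues 1-94 fused to GST binding biotinylated APOBEC3G peptide 110-148; 0% = full assay without inhibitor and 100% = GST in place of GST-Vif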)). Conditions: TR-FRET GST-Vif / biotin-A3G peptide binding; active compounds read high.

inhibition, inactive:
COC(=O)C(CC(=O)c1ccc(Cl)cc1)c1ccc(C(C)C)cc1 (configuration not stated) 10.5%
CC(C)NC(=O)N(Cc1ccccc1)Cc1cccs1 -1.49%
O=C(CCCl)N(Cc1nc2ccccc2c(=O)[nH]1)Cc1cccs1 -7.06%
CN(CC(=O)Nc1cccc(F)c1)C(=O)c1ccccc1OCCOc1ccccc1 2.96%
O=C(NNC(=O)c1ccccc1C(=O)O)c1cc2ccccc2o1 19%
C=CCNC(=O)c1ccc(-c2ccc([N+](=O)[O-])cc2)o1 16.1%
O=C(NNC(=O)c1cc2ccccc2o1)c1ccc(F)cc1 -2.65%
CC(=O)Nc1ccc(NC(=O)c2ccc(-c3ccc([N+](=O)[O-])cc3)o2)cc1 -7.43%
CC1CCN(c2ccccc2NC(=S)NC(=O)C(C)(C)C)CC1 -4.59%
COc1ccc2c(CC(=O)NNC(=O)c3cccs3)coc2c1 5.01%
CCCC(C(=O)NC(C)(C)C)N(Cc1ccccc1)C(=O)c1snc(C(N)=O)c1N (configuration not stated) 3.36%
Cc1nn(Cc2ccc(Cl)cc2Cl)c(C)c1NC(=O)c1nn(C)cc1Cl -2.6%
O=C(CCc1ccccc1)Nc1ccc(NS(=O)(=O)c2ccccc2)cc1 0.68%
Cc1c[n+]([O-])cc(C)c1[N+](=O)[O-] -3.91%
O=C(CCN1CCN(CCO)CC1)Nc1ccc(OCc2ccccc2)cc1 -0.21%
c1cc2c(cc1CN1CCOCC1)OCO2 11.3%
CC1(C)CC(=O)C2=C(C1)NCN(Cc1ccccc1)C2 0.39%
O=C(OCC(=O)N1CCCC1)c1c2c(nc3ccccc13)CCCCC2 -4.27%
NNC(=O)C1C(O)CCC2CN3CCc4c([nH]c5ccccc45)C3CC21 (configuration not stated) -9.7%
C[C@@H]1ON(C)[C@H]2C[C@H]3c4[nH]c5ccccc5c4CCN3C[C@@H]12 -1.4%
Cc1ccnc(NS(=O)(=O)c2cc([N+](=O)[O-])ccc2C)c1 -2.19%
COc1ccc(/C=C2\N=C(c3ccccc3Cl)NC2=O)cc1 3.99%
Brc1cccc(-c2nnco2)c1 -2.5%
O=c1/c(=C/c2ccco2)sc2n1CN(c1cccc(Br)c1)CN=2 32.9%
Cc1ccc(C2=N/C(=C\c3ccc(F)cc3)C(=O)N2)cc1 -3.34%
O=C(CCc1nc2ccccc2c(=O)[nH]1)OCc1ccc(-c2ccccc2)cc1 -13.5%
CCc1ccc2c(c1)C(=O)CCC2 -0.54%
O=C(CN1CCCCC1)NCCNC(=O)CN1CCCCC1 -5.6%
Cc1ccc2c(c1)c1c3n2CCN(C(=O)CN2CCN(C)CC2)C3CCC1 (configuration not stated) -1.2%
Cc1ccc2c(c1)c1c3n2CCN(C(=O)C2CC2)C3CCC1 (configuration not stated) 14.1%
COC(=O)c1ccc2c(c1)SC1=C(CCCC1=O)N2 20.1%
CNCc1ccccc1OCc1ccc(F)cc1 -4.9%
CC(C(=O)Nc1ccc2c(c1)OCCO2)N1Cc2ccccc2C1=O (configuration not stated) 7.84%
CCC(C)[C@@H](C(=O)Nc1ccc(OC)c(OC)c1)N1Cc2ccccc2C1=O (some centres not stated) 3.88%
N#CC(C(N)=O)=C1CCC2(CC1)OCCCCO2 3.27%
N#C/C(C(N)=O)=C1/CCc2ccccc2N1 -2.65%
C[C@@H]1CCCCO[C@H](CN(C)Cc2ccc(C(F)(F)F)cc2)[C@@H](C)CN([C@H](C)CO)C(=O)c2cc(NS(=O)(=O)c3cn(C)cn3)ccc2O1 -0.57%
Cc1noc(C)c1S(=O)(=O)Nc1ccc2c(c1)C(=O)N([C@@H](C)CO)C[C@@H](C)[C@@H](CN(C)CC1CCCCC1)OCCCC[C@@H](C)O2 2.32%
CCOC(=O)c1c(C)nc(C)c(C(=O)OCC)c1-c1cccc(N)c1 -1.65%
CC(C)n1c(SCC(=O)Nc2nc3ccccc3s2)nc2c1c(=O)n(C)c(=O)n2C 10.6%
NS(=O)(=O)c1cc(Br)c2c(c1)S(=O)(=O)NCN2 -0.53%
CCOC(=O)N1CCC(N(CCN(C)C)C(=S)Nc2cccc(Cl)c2C)CC1 -1.98%
O=C1NN(c2ccccc2)C(=O)/C1=C/c1ccc(-c2ccc(Cl)c(C(=O)O)c2)o1 -2.97%
Cc1ccc(N2NC(=O)/C(=C/c3ccc(-c4ccc(Cl)c(C(=O)O)c4)o3)C2=O)cc1 0.99%
CCOc1ccc2[nH]c(=O)c(CN(CCO)C(=O)c3ccc(OC)c(OC)c3)cc2c1 -0.38%
CCN(C(=O)COC(=O)c1cnc(C)cn1)c1c(N)n(Cc2ccccc2)c(=O)[nH]c1=O 2.12%
O=c1cc(-c2ccc(O)c(O)c2)oc2cc(O)cc(O)c12 15.6%
COc1c(O)cc2oc(-c3ccc(O)cc3)cc(=O)c2c1O 19.4%
O=c1cc(-c2ccc(O)cc2)oc2cc(O[C@@H]3O[C@H](CO)[C@@H](O)[C@H](O)[C@H]3O[C@@H]3OC[C@](O)(CO)[C@H]3O)cc(O)c12 6.15%
O=c1cc(-c2ccc(O)c(O)c2)oc2ccc3ccccc3c12 10.7%
COc1ccc(CNC(=O)CCC(=O)N2CCN(S(=O)(=O)c3cc([N+](=O)[O-])ccc3C)CC2)cc1 -6.42%
CN(C)c1ncc(/C=C2/C(=O)NC(=S)N(C3CCCCC3)C2=O)cn1 1.75%
CCOc1ccc(CCNS(=O)(=O)c2ccc3c(c2)oc(=O)n3C)cc1OCC 13.6%
c1ccc(CN2CCc3[nH]c4ccccc4c3C2)cc1 -5.69%
CC(C)CC(=O)N1CCN(C(=O)c2cccc(F)c2)CC1 -7.36%
COc1ccc(OCC(O)CN(C)C(=O)/C=C/c2cccc([N+](=O)[O-])c2)cc1 (configuration not stated) -4.1%
COc1ccc(/C=C/c2nc3sc4c(c3c(=O)o2)CCC4)cc1 -1.87%
O=c1oc(/C=C/c2ccccc2)nc2sc3c(c12)CCC3 70.5%
CCc1ccccc1OCC(=O)OCC(=O)N1CC(=O)Nc2ccccc21 -5.84%
CS(=O)(=O)N(CC(=O)NCc1ccc2c(c1)OCO2)C1CCCCC1 -13.6%
Oc1cccc(/C=N/N2CCCCC2)c1O -5.32%
COc1cccc(/C=N/N2CCOCC2)c1O 2.44%
O=C1c2ccccc2C(=O)N1/N=C/c1ccc(O)c(O)c1 29.1%
CCN(CC)c1ccc(/C=N/N2C(=O)c3ccccc3C2=O)c(O)c1 19.7%
Oc1ccccc1C=NN1CCCCCC1 -3.73%
CCN(CC)c1ccc(/C=N/N2CCOCC2)c(O)c1 -1.22%
CCC(=O)C1CCCN(C(=O)CCc2nnc(C3(c4ccc(Cl)cc4)CCC3)o2)C1 (configuration not stated) 8.39%
CCC(C)(C(=O)NC1CCCC1)N(C(=O)c1ccccn1)c1ccc(C)cc1 (configuration not stated) 5.82%
CC(=O)Nc1cccc(C(=O)OCC(=O)NNC(=O)c2cccs2)c1 -1.93%
Cc1ccc(C2(C)NC(=O)N(CC(=O)Nc3nc(-c4ccccn4)cs3)C2=O)cc1 (configuration not stated) 0.48%
COc1ccccc1OCC(=O)NCC(C)NC(=O)COc1ccccc1OC (configuration not stated) 5.26%
COc1ccc(-c2cn(-c3ccc(C)cc3)c(=O)n2CC(=O)Nc2cccc(F)c2)cc1 7.83%
CCOc1cccc2sc(N(CCCN(C)C)C(=O)Cc3ccccc3)nc12 3.08%
CCc1c(C)sc(NC(=O)OC)c1C(N)=O -10.3%
CCc1c(C)sc(NC(=O)OC)c1C(=O)N1CCOCC1 -5.04%
OC(COCc1ccccc1)CN1CCCC1 (configuration not stated) 1.73%
COc1ccc2oc(C(=O)c3ccccc3)c(NC(=O)CN3CCN(C)CC3)c2c1 1.78% and 5.75%
